Experimental data from the supplement of paper PMC3334620.
The full ranking holds about 33,000 sequences; the median of “E-score (-0.5 to 0.5)” is about -0.035, and the highest 2% start at about 0.34. Shown is part of a subset that was picked to be rich in the highest values.

molecular target: T1, Mot3 (UniProt P54785); assay: PBM E-score (8-mer binding enrichment) (E-score (-0.5 to 0.5)); higher = stronger / more preferred TF binding; conditions: protein concentration: 200 nM; construct: GST-full length
T1 sequence: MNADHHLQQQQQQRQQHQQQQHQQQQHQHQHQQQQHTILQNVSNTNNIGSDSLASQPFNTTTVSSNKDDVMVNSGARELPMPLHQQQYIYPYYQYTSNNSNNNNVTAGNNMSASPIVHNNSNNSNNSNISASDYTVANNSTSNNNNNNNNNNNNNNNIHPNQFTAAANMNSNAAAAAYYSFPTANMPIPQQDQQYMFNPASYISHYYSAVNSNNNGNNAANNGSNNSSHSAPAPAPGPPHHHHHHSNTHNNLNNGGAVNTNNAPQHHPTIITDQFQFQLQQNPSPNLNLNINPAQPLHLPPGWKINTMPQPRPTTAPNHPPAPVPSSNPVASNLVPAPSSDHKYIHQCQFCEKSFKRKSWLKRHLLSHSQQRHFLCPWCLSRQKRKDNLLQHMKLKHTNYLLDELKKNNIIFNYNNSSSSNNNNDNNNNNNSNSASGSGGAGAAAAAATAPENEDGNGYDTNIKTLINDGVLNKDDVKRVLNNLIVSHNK
Procedure: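 Universal 'all 10-mer' protein binding microarrays (Agilent AMADID 015681) probed with GST-tagged S. cerevisiae TFs (full-length or DBD) made by in vitro transcription/translation (PURExpress), about 100-200 nM. Bound TF was detected with fluorescent anti-GST. Each ungapped 8-mer (which stands for itself and its reverse complement) is scored by the PBM enrichment score (E-score), a modified Wilcoxon-Mann-Whitney statistic from -0.5 to +0.5, computed with the Universal PBM Analysis Suite. Scale: above 0.35 generally sequence-specific binding.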

Row | Sequence | PBM E-score
1 | AATAGGTA | 0.38
2 | CTAGAACC | -0.0352
3 | CGTGCCTC | 0.469
4 | GAAAGGCA | 0.469
5 | AACATGCT | 0.308
6 | ACCCTTTA | 0.167
7 | ATACATAC | 0.28
8 | AGTACCAG | -0.106
9 | GGAAGTAC | -0.139
10 | ACGCTCAG | -0.226
11 | TCGTGTAA | 0.411
12 | ACATTACT | 0.218
13 | CGAATTCG | -0.137
14 | ACGAACCT | -0.0403
15 | AGCCAACG | 0.0732
16 | GCGCGTAC | 0.117
17 | TGATCCAA | -0.071
18 | CGCACCGA | -0.27
19 | CCCAAGGA | -0.0628
20 | CAGTTAAA | 0.0473
21 | TCATAACA | 0.255
22 | CATCTGGC | -0.139
23 | AAAGATGG | -0.0558
24 | TGGTACAA | 0.0168
25 | ACGCAACT | 0.0644

Row | Sequence | PBM E-score
26 | CCCTCTCG | -0.33
27 | ACGTGTTA | 0.351
28 | ACTATGTG | 0.0709
29 | CTTACGTA | 0.211
30 | TCAGGAAA | 0.394
31 | GTACCTGA | 0.402
32 | ACAGTAGT | -0.0747
33 | GATGCTAC | -0.122
34 | CCGGATGC | -0.24
35 | CAAACGCC | -0.143
36 | CCTCGTAG | 0.0397
37 | CGCACGGA | -0.207
38 | CAATACAC | 0.331
39 | GAATCGGC | -0.269
40 | GTGAGGCA | 0.353
41 | GACCTAAA | -0.086
42 | TTACACAA | 0.42
43 | ACAGGCTG | 0.0165
44 | CCCATCTC | -0.269
45 | ACACGGGA | 0.29
46 | ATACACGC | 0.37
47 | ATTACACA | 0.438
48 | AAGCAGAA | 0.108
49 | AAAGGAAG | 0.059
50 | GACGATCC | -0.0936

Row | Sequence | PBM E-score
51 | CTTAGGCC | -0.0744
52 | GACTTGCC | 0.127
53 | AAGGAACA | 0.453
54 | ACGCCCTG | -0.0695
55 | GGAGGTAC | 0.0528
56 | ACAGGAAT | 0.107
57 | CGGAACGC | -0.0837
58 | ACGCAATG | 0.23
59 | CGTTTACA | 0.349
60 | ATGTGTAG | 0.303
61 | GCCATGCA | -0.135
62 | AGGCACAC | 0.487
63 | ACGCACGG | 0.0438
64 | ACTTGCCC | 0.0267
65 | ATCTACAG | 0.0501
66 | AACAGGCA | 0.484
67 | CTACACTA | 0.135
68 | ATAGGAAG | -0.0193
69 | CAGGCAAA | 0.481
70 | GGGCATCA | -0.23
71 | CTAAAGGC | 0.35
72 | CCGAGACG | -0.0781
73 | ATTACAGC | 0.127
74 | CGCCCAAG | -0.105
75 | TGGTACCA | -0.0506

Row | Sequence | PBM E-score
76 | AAAAGGCA | 0.478
77 | AGTTCGAC | 0.0301
78 | AGGCTCGG | 0.146
79 | ATGAAAGC | 0.103
80 | CCCCTACA | 0.0392
81 | AGTGTTGA | 0.073
82 | TGCTAAAA | 0.0711
83 | AGTAGGAA | 0.403
84 | AATTACCC | -0.0825
85 | ATCTTAAG | -0.14
86 | AGATGTTA | 0.158
87 | AATAGGTG | 0.0976
88 | GACACGGA | 0.22
89 | GCTACACA | 0.253
90 | AATCAAGC | -0.177
91 | ATTGTGTC | 0.139
92 | TAACATCA | 0.25
93 | ATAACACG | 0.391
94 | ACTGTGTG | 0.185
95 | ATAACACA | 0.332
96 | CAGCAACC | -0.184
97 | TATCAATA | 0.134
98 | CTATGTAA | 0.41
99 | CAGGCTCA | 0.392
100 | ATACAGGA | 0.173

Row | Sequence | PBM E-score
101 | GCTTACAA | 0.197
102 | AAGTTCAT | -0.132
103 | GGTAGGCA | 0.473
104 | CAAATCAG | -0.048
105 | ACCTCATG | -0.175
106 | ACAGCCAT | 0.172
107 | GACTACCA | -0.0944
108 | ATGCCTCA | 0.111
109 | AGGAGGCC | -0.263
110 | ATTCTGAG | 0.0253
111 | AAGAAGTC | -0.0398
112 | GGTGTTTA | 0.0636
113 | CTTAGAAG | -0.209
114 | GCCATGGA | -0.144
115 | AAGGTCCC | -0.184
116 | AAATAGCG | 0.11
117 | ATAGGGAT | 0.0533
118 | ATCAGATC | -0.196
119 | TGTAATAA | 0.375
120 | TAATTAGA | 0.0891
121 | GCCTGTAA | 0.391
122 | CAAGGTGC | 0.0747
123 | GGGAACCA | -0.175
124 | CAGTACTG | -0.132
125 | CAGCTCTA | -0.168

Row | Sequence | PBM E-score
126 | GCTGTAAA | 0.25
127 | CTACGCTC | -0.0123
128 | AAGCAGAC | -0.0963
129 | ACATGTTA | 0.397
130 | CTGTATTC | 0.185
131 | TCAAGGAA | 0.363
132 | GTCAGGCA | 0.469
133 | GAAATACA | 0.328
134 | GTACATGA | 0.328
135 | AGGCATCA | 0.409
136 | ACGTGTAG | 0.389
137 | AGTGAGCC | -0.0781
138 | ACCTCTTG | -0.0648
139 | TAGGAACA | 0.416
140 | TGAGAGAA | -0.0743
141 | TTAGGAAA | 0.351
142 | ATAGGATA | 0.00177
143 | ATGTATTC | 0.363
144 | ATTACGCC | 0.102
145 | AAAAGATG | 0.11
146 | GCTGCCTA | 0.282
147 | AGGAACGG | 0.463
148 | ATGTAACG | 0.268
149 | ATATGCGC | 0.0367
150 | GGTTAAAA | 0.194

Row | Sequence | PBM E-score
151 | AATTAAAT | 0.124
152 | ATTTACAG | 0.228
153 | TCTGTAAA | 0.231
154 | ACCAAGCA | -0.0877
155 | CAGAGAGC | -0.316
156 | GTAAGGTA | 0.321
157 | GCTTGTAA | 0.318
158 | CCGTTCTA | 0.17
159 | AAAGATGC | 0.132
160 | AGACTTTC | -0.187
161 | CCACACCG | -0.0267
162 | CCTGCCTA | 0.244
163 | ATTACGCA | 0.354
164 | AGAGGTTA | 0.0342
165 | ACATGCGC | 0.251
166 | AGACATGA | 0.198
167 | ACGTCGCC | -0.00307
168 | CACTGGCC | -0.267
169 | ATATGTAG | 0.202
170 | GCAGACAC | -0.00428
171 | GTACCTAC | 0.405
172 | AGTAGAAG | 0.0882
